Source: PubChem BioAssay (EPA / NIEHS)
Where “and” joins values, the source holds several entries; their conditions need not be identical. Equal entries are not always repeated. Records with an inconclusive call do not appear. Calls of active or inactive are those of the source. The calls were made as follows, unless noted: active = hit-call score of the fitted dose curve at least 0.9, where 1 is the maximum; inactive = score below 0.9.

Legend:
[1] = molecular target: Retinoic acid receptor RXR-alpha (Homo sapiens) (UniProt P19793); test: ATG_RXRa_TRANS: Attagene TRANS-FACTORIAL HepG2 Assay for human Retinoid X Receptor alpha (RXRa) (AID 2283012; active = hit-call score of the fitted dose curve at least 0.9, where 1 is the maximum)
Sequence of Retinoic acid receptor RXR-alpha (Homo sapiens) (P19793 whole entry, looked up, the tested form may be a part): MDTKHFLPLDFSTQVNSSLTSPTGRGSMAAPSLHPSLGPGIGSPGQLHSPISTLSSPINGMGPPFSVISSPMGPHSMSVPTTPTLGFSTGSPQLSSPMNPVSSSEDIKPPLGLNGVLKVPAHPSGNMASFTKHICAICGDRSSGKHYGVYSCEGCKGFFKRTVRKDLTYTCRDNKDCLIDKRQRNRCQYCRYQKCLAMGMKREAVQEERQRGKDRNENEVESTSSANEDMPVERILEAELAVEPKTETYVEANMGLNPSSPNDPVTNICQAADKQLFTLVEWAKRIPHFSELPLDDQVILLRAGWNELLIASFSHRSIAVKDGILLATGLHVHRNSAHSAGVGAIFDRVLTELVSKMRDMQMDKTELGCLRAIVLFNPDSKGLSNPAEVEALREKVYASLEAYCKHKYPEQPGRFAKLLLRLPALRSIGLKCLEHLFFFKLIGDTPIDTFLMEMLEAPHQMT
Method in brief: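 Transient transfection of human HepG2 with multiple GAL4-UAS reporter constructs; 24 h compound exposure; total RNA isolated, reverse-transcribed, PCR-amplified, 6-FAM labelled, HpaI-cut, resolved by capillary electrophoresis. Positive-direction fit versus DMSO.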

[2] = molecular target: human Retinoid X Receptor beta (RXRb), RXRB (gene 6257) (UniProt P28702); test: ATG_RXRb_TRANS: Attagene TRANS-FACTORIAL HepG2 Assay for human Retinoid X Receptor beta (RXRb) (AID 2283013; active = hit-call score of the fitted dose curve at least 0.9, where 1 is the maximum)
Sequence of human Retinoid X Receptor beta (RXRb), RXRB (gene 6257) (P28702 whole entry, looked up, the tested form may be a part): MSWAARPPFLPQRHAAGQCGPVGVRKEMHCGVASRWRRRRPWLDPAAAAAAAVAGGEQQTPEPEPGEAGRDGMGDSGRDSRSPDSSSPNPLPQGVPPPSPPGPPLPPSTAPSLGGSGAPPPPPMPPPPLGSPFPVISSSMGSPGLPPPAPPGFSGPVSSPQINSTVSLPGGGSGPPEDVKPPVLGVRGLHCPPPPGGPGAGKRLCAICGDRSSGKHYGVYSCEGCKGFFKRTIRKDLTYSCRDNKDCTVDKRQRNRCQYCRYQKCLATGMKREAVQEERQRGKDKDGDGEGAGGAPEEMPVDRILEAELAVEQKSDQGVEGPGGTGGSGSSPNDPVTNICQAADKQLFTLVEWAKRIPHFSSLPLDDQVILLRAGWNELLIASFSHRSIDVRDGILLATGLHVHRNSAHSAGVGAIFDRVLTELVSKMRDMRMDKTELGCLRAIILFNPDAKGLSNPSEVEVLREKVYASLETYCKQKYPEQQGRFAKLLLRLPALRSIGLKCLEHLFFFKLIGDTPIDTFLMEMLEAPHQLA
Method in brief: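 Transfect HepG2 with GAL4-UAS multi-reporter constructs (chimeric NR-Gal4, TRANS format); dose compound 24 h; isolate RNA, RT-PCR, FAM primer extension, HpaI digest; quantify by capillary electrophoresis; positive direction vs DMSO.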

[3] = read-out: E-selectin (Homo sapiens) (UniProt P16581); test: BSK_3C_Eselectin: BioMAP Diversity Plus: 3C Assay for Eselectin Biomarker Activity (AID 2283015); conditions: primary human endothelial cells (HUVEC); actives raise or lower the signal
Method in brief: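 Primary human umbilical vein endothelial cells (3C system) were dosed with chemical and cell-surface E-selectin measured by ELISA 24 h later. Bidirectional curve fitting used DMSO as negative control and baseline.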

[4] = read-out: Interleukin-1 alpha (IL1a), IL1A (gene 3552); test: BSK_BE3C_IL1a: BioMAP Diversity Plus: BE3C Assay for Interleukin-1 alpha (IL1a) Biomarker Activity (AID 2283016); conditions: primary human bronchial epithelial cells; actives raise or lower the signal
Method in brief: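 BE3C primary human bronchial epithelium; cpd 24 h; IL-1a by ELISA; bidirectional fit vs DMSO; parallel SRB (0.1% SRB, 10% TCA fix, 560 nm) for cytotoxicity.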

[5] = read-out: Monocyte Chemoattractant Protein-1 (MCP1), CCL2 (gene 6347); test: BSK_3C_MCP1: BioMAP Diversity Plus: 3C Assay for Monocyte Chemoattractant Protein-1 (MCP1) Biomarker Activity (AID 2283017); conditions: primary human endothelial cells (HUVEC); actives raise or lower the signal
Method in brief: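 Primary human umbilical vein endothelial cells (3C system) were exposed to test chemical for 24 h, after which MCP-1 was quantified by ELISA. Activity was fitted bidirectionally against DMSO as negative control and baseline.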

[6] = read-out: Monocyte Chemoattractant Protein-1 (MCP1), CCL2 (gene 6347); test: BSK_4H_MCP1: BioMAP Diversity Plus: 4H Assay for Monocyte Chemoattractant Protein-1 (MCP1) Biomarker Activity (AID 2283018); conditions: primary human endothelial cells (HUVEC); actives raise or lower the signal
Method in brief: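 ELISA read-out of MCP-1 from human vascular endothelial primary cells taken at 24 hours after compound exposure. Activity was fitted in both directions relative to DMSO, which served as negative control.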

[7] = read-out: Human Leukocyte Antigen - DR isotype (HLADR), HLA-DRA (gene 3122); test: BSK_3C_HLADR: BioMAP Diversity Plus: 3C Assay for Human Leukocyte Antigen - DR isotype (HLADR) Biomarker Activity (AID 2283019); conditions: primary human endothelial cells (HUVEC); actives raise or lower the signal
Method in brief: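 Primary human umbilical vein endothelial cells (3C system) were dosed with compound and cell-surface HLA-DR was quantified by ELISA at 24 h. Activity was fitted bidirectionally against DMSO as negative control and baseline.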

[8] = read-out: Interleukin-8 (IL8), CXCL8 (gene 3576); test: BSK_3C_IL8: BioMAP Diversity Plus: 3C Assay for Interleukin-8 (IL8) Biomarker Activity (AID 2283020); conditions: primary human endothelial cells (HUVEC); actives raise or lower the signal
Method in brief: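 ELISA read-out of IL-8 from human umbilical vein endothelium, measured 24 h after chemical dosing. Activity is expressed relative to DMSO negative control, with both increases and decreases fitted.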

[9] = molecular target: human Vitamin D Receptor (VDR), VDR (gene 7421) (UniProt P11473); test: ATG_VDR_TRANS: Attagene TRANS-FACTORIAL HepG2 Assay for human Vitamin D Receptor (VDR) (AID 2283022; active = hit-call score of the fitted dose curve at least 0.9, where 1 is the maximum)
Sequence of human Vitamin D Receptor (VDR), VDR (gene 7421) (P11473 whole entry, looked up, the tested form may be a part): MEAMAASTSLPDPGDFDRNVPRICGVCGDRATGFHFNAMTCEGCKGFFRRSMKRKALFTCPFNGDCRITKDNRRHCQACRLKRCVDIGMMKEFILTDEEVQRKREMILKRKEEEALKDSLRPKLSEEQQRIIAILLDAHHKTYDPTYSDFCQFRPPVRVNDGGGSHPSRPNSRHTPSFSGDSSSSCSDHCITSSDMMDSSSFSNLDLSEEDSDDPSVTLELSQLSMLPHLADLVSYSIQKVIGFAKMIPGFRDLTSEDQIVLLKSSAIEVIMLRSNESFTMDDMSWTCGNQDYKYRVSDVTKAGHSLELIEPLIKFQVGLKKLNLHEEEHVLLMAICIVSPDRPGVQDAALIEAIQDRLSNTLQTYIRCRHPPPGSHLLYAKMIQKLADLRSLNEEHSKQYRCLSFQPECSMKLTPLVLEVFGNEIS
Method in brief: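 HepG2 cells were transiently transfected with multiple GAL4-UAS reporter units, so signal reflects exogenous chimeric receptor-Gal4 activity. After 24 h compound exposure, reporter mRNA was measured by RT-PCR, fluorescent labelling and capillary electrophoresis, fitted for gain of signal versus DMSO.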

[10] = BSK_3C_SRB: Viability Assessment in the BioMAP Diversity Plus: 3C Assay (AID 2283023); conditions: primary human endothelial cells (HUVEC);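 also: fitted both ways against DMSO so a hit may be signal rise or drop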
Method in brief: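 Primary human umbilical vein endothelial cells in the 3C system were read 24 h after compound dosing. Total protein was stained with 0.1% sulforhodamine B after 10% TCA fixation and read at 560 nm, with bidirectional fitting against DMSO as baseline.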

[11] = read-out: Matrix Metallopeptidase 1 (MMP1), MMP1 (gene 4312); test: BSK_BE3C_MMP1: BioMAP Diversity Plus: BE3C Assay for Matrix Metallopeptidase 1 (MMP1) Biomarker Activity (AID 2283024); conditions: primary human bronchial epithelial cells; actives raise or lower the signal
Method in brief: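 Human bronchial epithelial cells (BE3C system) exposed to compound for 24 h; MMP1 then quantified by ELISA. Activity was fitted in both directions relative to DMSO.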

[12] = BSK_3C_Vis: BioMAP Diversity Plus: 3C Assay for Morphology Visualization (AID 2283025); conditions: primary human endothelial cells (HUVEC);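 also: fitted both ways so gain or loss versus DMSO counts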;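 as to AC50: light microscopy image of cell morphology used as background control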
Method in brief: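 Chemicals were added to primary human umbilical vein endothelium, cells were incubated 24 h, and morphology was then visualized by light microscopy. Gain or loss of signal was fitted bidirectionally relative to DMSO.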

[13] = read-out: Pselectin, SELP (gene 6403); test: BSK_4H_Pselectin: BioMAP Diversity Plus: 4H Assay for Pselectin Biomarker Activity (AID 2283026); conditions: primary human endothelial cells (HUVEC); actives raise or lower the signal
Method in brief: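 ELISA read-out of P-selectin on human umbilical vein endothelium after 24 h of dosing. Values derive from bidirectional fitting relative to DMSO. Parallel SRB protein staining flagged overt cytotoxicity.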

[14] = BSK_4H_SRB: Viability Assessment in the BioMAP Diversity Plus: 4H Assay (AID 2283027); conditions: primary human endothelial cells (HUVEC);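 also: cells exposed to compound for 24 h before staining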;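 as to AC50: curves fitted both ways versus DMSO so AC50 may be loss or gain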
Method in brief: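 Human umbilical vein endothelial cells, 24 h after chemical dosing; total protein measured by 0.1% sulforhodamine B staining after 10% TCA fixation, read at 560 nm. Bidirectional fitting against DMSO.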

[15] = BSK_BE3C_SRB: Viability Assessment in the BioMAP Diversity Plus: BE3C Assay (AID 2283028); conditions: primary human bronchial epithelial cells;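 as to AC50: fitted both ways so AC50 may mark signal gain or loss versus DMSO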
Method in brief: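 Human primary bronchial epithelial cells were exposed to test chemicals for 24 h. Total protein in parallel cultures was then measured by staining with 0.1% sulforhodamine B after 10% TCA fixation, with absorbance read at 560 nm. Activity was fitted bidirectionally against DMSO.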

[16] = read-out: Thrombomodulin, THBD (gene 7056); test: BSK_3C_Thrombomodulin: BioMAP Diversity Plus: 3C Assay for Thrombomodulin Biomarker Activity (AID 2283029); conditions: primary human endothelial cells (HUVEC); actives raise or lower the signal
Method in brief: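 Read-out is ELISA of thrombomodulin on human umbilical vein endothelium 24 h after chemical dosing. Gain or loss of signal is scored relative to DMSO. Overt cytotoxicity is checked in parallel cultures by sulforhodamine B staining.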

[17] = read-out: Urokinase-type plasminogen activator receptor (uPAR), PLAUR (gene 5329); test: BSK_4H_uPAR: BioMAP Diversity Plus: 4H Assay for Urokinase-type plasminogen activator receptor (uPAR) Biomarker Activity (AID 2283030); conditions: primary human endothelial cells (HUVEC); actives raise or lower the signal
Method in brief: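 Primary human umbilical vein endothelial cells were exposed to chemical for 24 h before cell-surface uPAR was quantified by ELISA. Activity was fitted bidirectionally against the DMSO negative control baseline.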

[18] = read-out: Vascular endothelial growth factor receptor 2 (Homo sapiens) (UniProt P35968); test: BSK_4H_VEGFRII: BioMAP Diversity Plus: 4H Assay for Vascular endothelial growth factor receptor 2 (VEGFR2) Biomarker Activity (AID 2283031); conditions: primary human endothelial cells (HUVEC); actives raise or lower the signal;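 as to AC50: cell-surface VEGFR2 protein level quantified by ELISA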
Method in brief: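 Primary human umbilical vein endothelial cells in the BioMAP 4H system were dosed with test chemical, and 24 h later VEGFRII was measured by ELISA. Activity was fitted bidirectionally against DMSO as negative control and baseline.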

[19] = molecular target: human Thyroid Receptor alpha (THRa1), THRA (gene 7067) (UniProt P10827); test: ATG_THRa1_TRANS: Attagene TRANS-FACTORIAL HepG2 Assay for human Thyroid Receptor alpha (THRa1) (AID 2283014; active = hit-call score of the fitted dose curve at least 0.9, where 1 is the maximum)
Sequence of human Thyroid Receptor alpha (THRa1), THRA (gene 7067) (P10827 whole entry, looked up, the tested form may be a part): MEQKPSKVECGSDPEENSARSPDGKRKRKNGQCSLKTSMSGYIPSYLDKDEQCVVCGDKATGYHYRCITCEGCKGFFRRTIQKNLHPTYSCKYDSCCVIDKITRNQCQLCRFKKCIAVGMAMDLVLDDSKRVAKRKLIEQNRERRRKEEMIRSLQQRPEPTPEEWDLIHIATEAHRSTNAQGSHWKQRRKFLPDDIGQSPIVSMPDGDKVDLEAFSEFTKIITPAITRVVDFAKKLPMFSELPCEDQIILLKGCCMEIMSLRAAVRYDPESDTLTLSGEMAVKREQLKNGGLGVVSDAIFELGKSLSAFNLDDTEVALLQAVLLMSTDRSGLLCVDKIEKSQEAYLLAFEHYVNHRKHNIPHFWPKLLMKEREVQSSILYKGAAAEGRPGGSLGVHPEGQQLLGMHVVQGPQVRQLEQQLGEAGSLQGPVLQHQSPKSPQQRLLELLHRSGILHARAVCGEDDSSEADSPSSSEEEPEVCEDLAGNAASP
Method in brief: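 HepG2 cells transiently transfected with multiplexed GAL4-UAS reporter units for exogenous chimeric THRa1-Gal4; reporter mRNA measured 24 h after dosing by RT-PCR, 6-FAM labelling, HpaI digestion and capillary electrophoresis. Gain-of-signal fitted versus DMSO baseline.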

[20] = read-out: Monokine induced gamma interferon (MIG), CXCL9 (gene 4283); test: BSK_3C_MIG: BioMAP Diversity Plus: 3C Assay for Monokine induced gamma interferon (MIG) Biomarker Activity (AID 2283021); conditions: primary human endothelial cells (HUVEC); actives raise or lower the signal;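 as to AC50: MIG protein level measured by immunoassay in the treated endothelial cultures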
Method in brief: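 Read-out is ELISA detection of MIG on human umbilical vein endothelial cells, taken 24 h after dosing. Gain or loss of signal was scored relative to DMSO controls using bidirectional curve fitting.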

Measured: AC50

Sequence of E-selectin (Homo sapiens) (P16581 whole entry, looked up): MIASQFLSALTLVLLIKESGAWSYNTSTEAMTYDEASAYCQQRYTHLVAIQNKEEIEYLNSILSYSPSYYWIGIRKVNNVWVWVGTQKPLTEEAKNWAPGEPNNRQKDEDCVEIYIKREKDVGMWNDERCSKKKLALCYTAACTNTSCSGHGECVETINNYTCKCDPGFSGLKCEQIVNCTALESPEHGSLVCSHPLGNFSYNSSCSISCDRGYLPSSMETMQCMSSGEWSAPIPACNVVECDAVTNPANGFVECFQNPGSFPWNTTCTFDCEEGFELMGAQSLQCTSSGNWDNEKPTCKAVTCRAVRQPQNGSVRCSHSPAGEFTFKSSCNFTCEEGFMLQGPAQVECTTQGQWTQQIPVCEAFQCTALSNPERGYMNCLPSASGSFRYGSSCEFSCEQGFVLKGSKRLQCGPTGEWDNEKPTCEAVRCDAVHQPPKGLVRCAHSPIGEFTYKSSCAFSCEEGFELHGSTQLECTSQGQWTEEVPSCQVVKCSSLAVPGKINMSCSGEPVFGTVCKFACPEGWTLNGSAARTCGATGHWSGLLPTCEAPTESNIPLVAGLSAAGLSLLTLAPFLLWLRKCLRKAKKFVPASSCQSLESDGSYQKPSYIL

CCCCCCC(C=O)=Cc1ccccc1
active: [2] 65.6 µM and 39.1 µM | [3] 37.7 µM | [5] 35 µM | [7] 36.7 µM | [8] 30.1 µM | [10] 31 µM | [12] 37.5 µM | [13] 31.1 µM | [14] 31.8 µM
inactive: [1] | [4] | [6] | [9] | [11] | [15] | [16] | [17] | [18]

CCN(CC)CCOc1ccc(C(=C(Cl)c2ccccc2)c2ccccc2)cc1
inactive: [1] | [2] | [19] | [9] | [18]
active: [3] 14.3 µM | [4] 18.9 µM | [5] 11.6 µM | [6] 9.04 µM | [7] 7.41 µM | [8] 10.9 µM | [20] 15.1 µM | [10] 11.7 µM | [11] 28 µM | [12] 6.1 µM | [13] 8.24 µM | [14] 13.1 µM | [15] 27.8 µM | [16] 5.39 µM

Nc1nc(Cl)nc2c1ncn2[C@H]1C[C@H](O)[C@@H](CO)O1
active: [12] 38.6 µM | [17] 18.5 µM | [18] 2.65 µM
not listed: [9] | [19]
inactive: all other assays above

CCCCc1nc2cccnc2n1Cc1ccc(-c2ccccc2-c2nnn[nH]2)cc1
active: [19] 21.4 µM | [11] 6.21 µM
not listed: [9] | [17] | [20]
inactive: all other assays above

C=CCCCCCCCCCCCC
active: [2] 59.1 µM
not listed: [19] | [20]
inactive: all other assays above

CCc1nc(N)nc(N)c1-c1ccc(Cl)cc1
not listed: [19]
inactive: all other assays above

COc1ccc(C(=O)Nc2nc3ccccc3c(NCc3ccccc3)c2C#N)cc1
active: [10] 8.6 µM | [11] 7.48 µM | [12] 39 µM
not listed: [9] | [17] | [19]
inactive: all other assays above
